Several values for one entry are separate records, joined by “and”; a condition that tells them apart may be missing. Identical values can stand only once. About 2,000 (36%) of roughly 5,500 compounds were called active. Roughly 18% stayed inconclusive and do not appear here. No stated cut-off is given here; in the data, active means normalized growth mostly below about 0.91 (no sharp cut-off); inconclusive means no clear call, values can overlap the other calls; inactive means mostly above about 0.92. Some of the results follow.
Experiment: chemical genetic growth profiling, strain panel (AID 1159580);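 further: tested at 20 µM; growth read once vehicle control cultures reached saturation at 30 °C; 1 = growth at the plate median or of vehicle wells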
Details: S. cerevisiae deletion strains, growth OD

C/C(=C\CO)CC[C@H](C)CCC[C@H](C)CCCC(C)C
normalized growth (locus YAL021C, strain ccr4, stronger effect = lower value): 1.12 [resistant] (active) | normalized growth (locus YAL026C, strain drs2, stronger effect = lower value): 1.12 [resistant] (active) | normalized growth (locus YAL030W, strain snc1, stronger effect = lower value): 1.13 [resistant] (active) | normalized growth (locus YBL061C, strain skt5, stronger effect = lower value): 0.97 (inactive) | normalized growth (locus YBR009C, strain hhf1, stronger effect = lower value): 1.12 [resistant] (active) | normalized growth (locus YBR021W, strain FUR4, stronger effect = lower value): 1 (inactive) | normalized growth (locus YBR023C, strain chs3, stronger effect = lower value): 0.974 (inactive) | normalized growth (locus YBR171W, strain sec66, stronger effect = lower value): 1.11 (inactive) | normalized growth (locus YBR229C, strain ROT2, stronger effect = lower value): 1.04 (inactive) | normalized growth (locus YBR231C, strain swc5, stronger effect = lower value): 0.976 (inactive) | normalized growth (locus YBR279W, strain paf1, stronger effect = lower value): 0.993 (inactive) | normalized growth (locus YCL011C, strain gbp2, stronger effect = lower value): 1.14 [resistant] (active) | normalized growth (locus YCL016C, strain dcc1, stronger effect = lower value): 0.976 (inactive) | normalized growth (locus YCL029C, strain bik1, stronger effect = lower value): 1.08 (inactive) | normalized growth (locus YCL061C, strain MRC1, stronger effect = lower value): 1.11 [resistant] (active) | normalized growth (locus YCL069W, strain vba3, stronger effect = lower value): 1.11 [resistant] (active) | normalized growth (locus YCR088W, strain abp1, stronger effect = lower value): 1.12 [resistant] (active) | normalized growth (locus YDL005C, strain med2, stronger effect = lower value): 1.14 [resistant] (active) | normalized growth (locus YDL035C, strain GPR1, stronger effect = lower value): 1.07 (inactive) | normalized growth (locus YDL040C, strain nat1, stronger effect = lower value): 0.973 (inactive) | normalized growth (locus YDL074C, strain BRE1, stronger effect = lower value): 1.1 (inactive) | normalized growth (locus YDL101C, strain DUN1, stronger effect = lower value): 1.08 (inactive) | normalized growth (locus YDL185W, strain tfp1, stronger effect = lower value): 1.11 [resistant] (active) | normalized growth (locus YDL192W, strain arf1, stronger effect = lower value): 1.13 [resistant] (active) | normalized growth (locus YDR001C, strain nth1, stronger effect = lower value): 1.13 [resistant] (active) | normalized growth (locus YDR069C, strain doa4, stronger effect = lower value): 1.15 [resistant] (active) | normalized growth (locus YDR101C, strain arx1, stronger effect = lower value): 1.11 [resistant] (active) | normalized growth (locus YDR137W, strain rgp1, stronger effect = lower value): 0.93 (inactive) | normalized growth (locus YDR150W, strain NUM1, stronger effect = lower value): 1.1 [resistant] (active) | normalized growth (locus YDR159W, strain sac3, stronger effect = lower value): 1.05 (inactive) | normalized growth (locus YDR162C, strain NBP2, stronger effect = lower value): 1.11 (inactive) | normalized growth (locus YDR195W, strain ref2): 1.09 (inactive) | normalized growth (locus YDR297W, strain sur2, stronger effect = lower value): 1.13 [resistant] (active) | normalized growth (locus YDR318W, strain mcm21, stronger effect = lower value): 1.13 [resistant] (active) | normalized growth (locus YDR334W, strain swr1, stronger effect = lower value): 1.14 [resistant] (active) | normalized growth (locus YDR335W, strain msn5, stronger effect = lower value): 1.13 [resistant] (active) | normalized growth (locus YDR388W, stronger effect = lower value): 1.12 [resistant] (active) | normalized growth (locus YDR392W, strain spt3, stronger effect = lower value): 1.11 (inactive) | normalized growth (locus YDR502C, strain sam2, stronger effect = lower value): 1.16 [resistant] (active) | normalized growth (locus YEL003W, strain gim4, stronger effect = lower value): 1.13 [resistant] (active) | normalized growth (locus YEL037C, strain rad23, stronger effect = lower value): 1.13 [resistant] (active) | normalized growth (locus YEL061C, strain CIN8 (second series), stronger effect = lower value): 1.14 [resistant] (active) | normalized growth (locus YEL061C, strain CIN8, stronger effect = lower value): 1.09 [resistant] (active) | normalized growth (locus YER015W, strain faa2, stronger effect = lower value): 1.12 [resistant] (active) | normalized growth (locus YER016W, strain bim1, stronger effect = lower value): 0.97 (inactive) | normalized growth (locus YER110C, stronger effect = lower value): 1.14 [resistant] (active) | normalized growth (locus YER111C, strain swi4, stronger effect = lower value): 1.06 (inactive) | normalized growth (locus YER155C, strain BEM2 (second series), stronger effect = lower value): 1.07 (inactive) | normalized growth (locus YER155C, strain BEM2, stronger effect = lower value): 1.02 (inactive) | normalized growth (locus YER167W, strain BCK2, stronger effect = lower value): 1.01 (inactive) | normalized growth (locus YFR010W, strain ubp6, stronger effect = lower value): 1.18 [resistant] (active) | normalized growth (locus YGL078C, strain dbp3, stronger effect = lower value): 1.13 [resistant] (active) | normalized growth (locus YGL086W, strain mad1, stronger effect = lower value): 1.09 [resistant] (active) | normalized growth (locus YGL167C, strain pmr1, stronger effect = lower value): 0.962 (inactive) | normalized growth (locus YGL173C, strain kem1, stronger effect = lower value): 1.1 [resistant] (active) | normalized growth (locus YGL227W, strain vid30, stronger effect = lower value): 1.12 [resistant] (active) | normalized growth (locus YGL240W, strain doc1, stronger effect = lower value): 1.13 [resistant] (active) | normalized growth (locus YGL248W, strain PDE1, stronger effect = lower value): 1.06 (inactive) | normalized growth (locus YGL253W, strain hxk2, stronger effect = lower value): 1.12 [resistant] (active) | normalized growth (locus YGR078C, strain PAC10, stronger effect = lower value): 1.13 (inactive) | normalized growth (locus YGR135W, strain pre9, stronger effect = lower value): 1.15 [resistant] (active) | normalized growth (locus YGR229C, strain SMI1, stronger effect = lower value): 1.14 (inactive) | normalized growth (locus YGR252W, strain gcn5, stronger effect = lower value): 1.1 (inactive) | normalized growth (locus YHR013C, strain ard1, stronger effect = lower value): 0.945 (inactive) | normalized growth (locus YHR027C, strain rpn1, stronger effect = lower value): 1.14 [resistant] (active) | normalized growth (locus YHR030C, strain SLT2, stronger effect = lower value): 1.09 [resistant] (active) and 0.974 (inactive) | normalized growth (locus YHR079C, strain IRE1 (second series), stronger effect = lower value): 1.13 [resistant] (active) | normalized growth (locus YHR079C, strain IRE1, stronger effect = lower value): 0.966 (inactive) | normalized growth (locus YHR094C, strain hxt1, stronger effect = lower value): 1.14 [resistant] (active) | normalized growth (locus YHR129C, strain ARP1, stronger effect = lower value): 1.08 (inactive) | normalized growth (locus YHR142W, strain chs7, stronger effect = lower value): 1.09 (inactive) | normalized growth (locus YHR200W, strain rpn10, stronger effect = lower value): 1.13 [resistant] (active) | normalized growth (locus YIL066C, strain RNR3, stronger effect = lower value): 1.09 (inactive) | normalized growth (locus YIL073C, strain SPO22, stronger effect = lower value): 1.25 (inactive) | normalized growth (locus YIL125W, strain kgd1, stronger effect = lower value): 1.12 [resistant] (active) | normalized growth (locus YIR030C, strain dcg1, stronger effect = lower value): 1.13 [resistant] (active) | normalized growth (locus YJL092W, strain hpr5, stronger effect = lower value): 1.13 [resistant] (active) | normalized growth (locus YJL095W, strain BCK1 (second series), stronger effect = lower value): 1.02 (inactive) | normalized growth (locus YJL095W, strain BCK1, stronger effect = lower value): 1.1 (inactive) and 0.966 (inactive) | normalized growth (locus YJL115W, strain asf1, stronger effect = lower value): 1.14 [resistant] (active) | normalized growth (locus YJL129C, strain trk1, stronger effect = lower value): 1.09 (inactive) | normalized growth (locus YJL134W, strain LCB3, stronger effect = lower value): 1.09 [resistant] (active) | normalized growth (locus YJL154C, strain vps35, stronger effect = lower value): 1.13 [resistant] (active) | normalized growth (locus YJL164C, strain tpk1, stronger effect = lower value): 1.13 [resistant] (active) | normalized growth (locus YJL166W, strain qcr8, stronger effect = lower value): 1.13 [resistant] (active) | normalized growth (locus YJL168C, strain set2, stronger effect = lower value): 1.13 [resistant] (active) | normalized growth (locus YJL187C, strain SWE1 (second series), stronger effect = lower value): 1.1 (inactive) | normalized growth (locus YJL187C, strain SWE1, stronger effect = lower value): 1.07 (inactive) | normalized growth (locus YJR043C, strain POL32, stronger effect = lower value): 1.12 (inactive)

From PubChem BioAssay AID1159580 (chemical genetic matrix, 2015)
